# The supplement of paper PMC10849652
# About 7,900 targets were measured; listed, in parts, are those with a hit and a random draw of the rest. About 0.6% of all pairs of compound and target were hits. Values without a mark were called inactive.
# Experiments:
# Assay in all cases: log2 fold change, soluble protein after heating vs DMSO (PISA); higher = thermal stabilisation; K562 cells, 10 uM, 30 min; active = over 0.2 and 3.5 SD of the protein, either way, in both replicates (recomputed)
# erlotinib = compound: C#Cc1cccc(Nc2ncnc3cc(OCCOC)c(OCCOC)cc23)c1 [erlotinib]
# Method in brief: (§1)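 Soluble protein was defined as the supernatant after 21,000xg for 90 min. It came from K562 cells at 2×10^6 cells/mL given 10 μM compound for 30 min, heated in aliquots for 3 min across 48°C-58°C, pooled, and extracted in PBS with 0.5% NP-40 at 4°C, and was quantified by TMTpro 16plex LC-MS/MS with equalised channel sums. Thermal stability against control samples, from duplicates, is reported as log2 fold change.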
# [1] = compound: C/C(=N\NC(=O)C1=CC(=CC=C1)S(=O)(=O)N2CCOCC2)/C3=C(C=CC(=C3)Cl)O
# Method in brief: as §1
# [2] = compound: C1=CC(=C(C=C1Cl)C2=NC3=NC=CN=C3C(=N2)NC4=CC=NC=C4)F
# Method in brief: as §1
# [3] = compound: C1=CC(=CC=C1C2=NC3=C(N2)C=C(C=C3)C(=O)N)OC4=CC=C(C=C4)Cl
# Method in brief: as §1
# [4] = compound: C1=CC2=C(C=CC(=C2)/C=C\3/C(=O)NC(=NCC4=CC=CS4)S3)N=C1
# Method in brief: as §1
# [5] = compound: C1=CC2=NC=CN=C2C=C1/C=C/3\C(=O)NC(=O)S3
# Method in brief: as §1
# [6] = compound: C1=CC=C(C=C1)C2=NC(=C(N2)C3=CC=NC=C3)C4=CC(=C(C=C4)Cl)O
# Method in brief: as §1
# [7] = compound: C1=CC=C2C(=C1)C3=NNC4=CC=CC(=C43)C2=O
# Method in brief: as §1
# [8] = compound: C1CCN(C1)C(=O)NC2=CC=CC(=C2)NC3=NC=C(C(=N3)NCCC4=CN=CN4)Br
# Method in brief: as §1
# [9] = compound: C1CN(CCC1(CC2=CC=C(C=C2)Cl)N)C3=NC=NC4=C3C=CN4
# Method in brief: as §1
# IRAK-1-4 Inhibitor I = compound: C1COCCN1CCN2C3=CC=CC=C3N=C2NC(=O)C4=CC(=CC=C4)[N+](=O)[O-] [IRAK-1-4 Inhibitor I]
# Method in brief: as §1
# ibrutinib = compound: C=CC(=O)N1CCC[C@@H](n2nc(-c3ccc(Oc4ccccc4)cc3)c3c(N)ncnc32)C1 [ibrutinib]
# Method in brief: as §1
# [10] = compound: CC(=O)c1cnc2ccc(-c3cc(Cl)c(O)c(Cl)c3)nc2c1N[C@H]1CC[C@H](CN(C)C)CC1
# Method in brief: as §1
# ralimetinib = compound: CC(C)(C)Cn1c(N)nc2ccc(-c3[nH]c(C(C)(C)C)nc3-c3ccc(F)cc3)nc21 [ralimetinib]
# Method in brief: as §1
# [11] = compound: CC(C)(O)CC(=O)NCCn1ccc2ncnc(Nc3ccc(Oc4cccc(C(F)(F)F)c4)c(Cl)c3)c21
# Method in brief: as §1
# [12] = compound: CC(C)C1=C2N=C(C=C(N2N=C1)NCC3=CC=CC=C3)NCCCCCCN
# Method in brief: as §1
# [13] = compound: CC(C)C[C@@H](C=O)NC(=O)[C@H](CC(C)C)NC(=O)[C@H](CC(C)C)NC(=O)OCc1ccccc1
# Method in brief: as §1
# pinometostat = compound: CC(C)N(C[C@H]1O[C@@H](n2cnc3c(N)ncnc32)[C@H](O)[C@@H]1O)[C@H]1C[C@@H](CCc2nc3cc(C(C)(C)C)ccc3[nH]2)C1 [pinometostat]
# Method in brief: as §1
# [14] = compound: CC1=C(C(CC(=O)N1)C2=CC=C(C=C2)C(F)(F)F)C(=O)NC3=C(C=C4C(=C3)C=NN4)F
# Method in brief: as §1
# [15] = compound: CC1=C(C2=C(C=C1)C(=O)C3=CC=CC=C3N2CCCN)C
# Method in brief: as §1
# Sequence of UniProt P12931 (P12931 whole entry, looked up): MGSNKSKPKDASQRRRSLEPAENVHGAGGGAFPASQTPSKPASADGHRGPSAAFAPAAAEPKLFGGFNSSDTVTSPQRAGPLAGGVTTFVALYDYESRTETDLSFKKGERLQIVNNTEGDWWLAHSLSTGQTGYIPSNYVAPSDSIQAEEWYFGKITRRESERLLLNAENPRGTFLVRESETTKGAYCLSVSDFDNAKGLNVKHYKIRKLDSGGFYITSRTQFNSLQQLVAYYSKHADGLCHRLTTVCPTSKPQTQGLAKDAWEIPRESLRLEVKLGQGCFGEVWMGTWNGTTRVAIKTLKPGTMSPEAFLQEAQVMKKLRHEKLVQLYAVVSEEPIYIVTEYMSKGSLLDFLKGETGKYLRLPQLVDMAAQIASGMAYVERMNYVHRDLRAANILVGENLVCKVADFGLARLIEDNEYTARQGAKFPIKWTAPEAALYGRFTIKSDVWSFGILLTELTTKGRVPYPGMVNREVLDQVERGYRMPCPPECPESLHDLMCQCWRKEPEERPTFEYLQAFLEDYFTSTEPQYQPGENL
# Sequence of UniProt Q13242 (Q13242 whole entry, looked up): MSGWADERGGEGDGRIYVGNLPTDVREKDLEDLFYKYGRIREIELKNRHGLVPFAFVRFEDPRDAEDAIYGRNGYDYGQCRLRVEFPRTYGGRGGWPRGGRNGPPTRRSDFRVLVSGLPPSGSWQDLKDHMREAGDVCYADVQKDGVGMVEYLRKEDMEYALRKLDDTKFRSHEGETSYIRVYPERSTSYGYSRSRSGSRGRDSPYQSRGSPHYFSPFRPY
# Sequence of UniProt Q9Y5B9 (Q9Y5B9 whole entry, looked up): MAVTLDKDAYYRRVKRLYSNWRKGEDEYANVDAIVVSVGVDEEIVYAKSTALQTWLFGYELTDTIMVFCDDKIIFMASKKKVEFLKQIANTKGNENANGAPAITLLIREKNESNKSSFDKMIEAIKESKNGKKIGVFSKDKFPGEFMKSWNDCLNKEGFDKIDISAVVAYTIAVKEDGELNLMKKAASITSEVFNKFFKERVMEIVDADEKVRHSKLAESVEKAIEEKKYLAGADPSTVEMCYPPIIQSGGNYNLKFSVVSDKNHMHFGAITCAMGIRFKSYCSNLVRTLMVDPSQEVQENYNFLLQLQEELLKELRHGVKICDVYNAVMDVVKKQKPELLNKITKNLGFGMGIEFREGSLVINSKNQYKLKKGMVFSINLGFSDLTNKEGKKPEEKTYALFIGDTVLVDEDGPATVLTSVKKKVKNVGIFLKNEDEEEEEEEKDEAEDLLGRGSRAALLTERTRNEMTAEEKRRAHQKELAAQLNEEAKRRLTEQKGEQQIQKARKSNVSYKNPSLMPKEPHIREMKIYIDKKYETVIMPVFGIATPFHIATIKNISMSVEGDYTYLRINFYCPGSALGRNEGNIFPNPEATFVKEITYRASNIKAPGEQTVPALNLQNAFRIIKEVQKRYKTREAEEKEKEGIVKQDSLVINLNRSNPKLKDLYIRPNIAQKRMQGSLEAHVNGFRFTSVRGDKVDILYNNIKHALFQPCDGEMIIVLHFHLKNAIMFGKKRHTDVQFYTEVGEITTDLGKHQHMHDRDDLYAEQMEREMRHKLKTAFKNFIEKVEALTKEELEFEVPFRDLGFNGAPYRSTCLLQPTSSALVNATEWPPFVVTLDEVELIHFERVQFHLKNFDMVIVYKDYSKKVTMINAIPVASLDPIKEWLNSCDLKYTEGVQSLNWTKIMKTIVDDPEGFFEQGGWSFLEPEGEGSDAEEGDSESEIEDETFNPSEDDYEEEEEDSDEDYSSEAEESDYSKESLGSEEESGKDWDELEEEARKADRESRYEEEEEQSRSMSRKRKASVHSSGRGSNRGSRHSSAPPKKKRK
# Sequence of UniProt Q15582 (Q15582 whole entry, looked up): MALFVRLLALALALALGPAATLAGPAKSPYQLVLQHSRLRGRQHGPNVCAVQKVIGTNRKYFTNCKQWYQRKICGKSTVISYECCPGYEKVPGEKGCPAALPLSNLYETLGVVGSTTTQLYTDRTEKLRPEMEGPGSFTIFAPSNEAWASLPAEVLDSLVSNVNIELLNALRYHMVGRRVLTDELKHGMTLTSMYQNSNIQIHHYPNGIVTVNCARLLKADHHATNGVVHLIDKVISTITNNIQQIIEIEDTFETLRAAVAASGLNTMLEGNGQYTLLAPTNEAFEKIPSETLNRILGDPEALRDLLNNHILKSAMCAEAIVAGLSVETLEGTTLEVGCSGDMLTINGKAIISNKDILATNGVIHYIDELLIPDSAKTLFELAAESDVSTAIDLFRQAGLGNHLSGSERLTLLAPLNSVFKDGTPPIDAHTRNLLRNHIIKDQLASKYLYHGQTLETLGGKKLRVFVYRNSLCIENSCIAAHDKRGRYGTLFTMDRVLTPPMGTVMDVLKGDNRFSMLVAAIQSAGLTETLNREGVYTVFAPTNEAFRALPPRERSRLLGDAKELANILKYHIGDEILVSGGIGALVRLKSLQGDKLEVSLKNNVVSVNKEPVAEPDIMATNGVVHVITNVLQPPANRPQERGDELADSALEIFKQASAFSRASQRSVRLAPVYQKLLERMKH
# Sequence of UniProt Q969X1 (Q969X1 whole entry, looked up): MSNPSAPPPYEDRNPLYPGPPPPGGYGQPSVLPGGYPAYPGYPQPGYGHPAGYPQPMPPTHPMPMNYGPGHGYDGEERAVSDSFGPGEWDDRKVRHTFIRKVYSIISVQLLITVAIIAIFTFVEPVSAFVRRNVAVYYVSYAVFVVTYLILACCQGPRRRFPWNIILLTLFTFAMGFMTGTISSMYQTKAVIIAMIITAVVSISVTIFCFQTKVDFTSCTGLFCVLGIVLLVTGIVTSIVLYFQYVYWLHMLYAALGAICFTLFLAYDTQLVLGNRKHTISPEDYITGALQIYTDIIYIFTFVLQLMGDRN
# Sequence of UniProt Q9Y5W9 (Q9Y5W9 whole entry, looked up): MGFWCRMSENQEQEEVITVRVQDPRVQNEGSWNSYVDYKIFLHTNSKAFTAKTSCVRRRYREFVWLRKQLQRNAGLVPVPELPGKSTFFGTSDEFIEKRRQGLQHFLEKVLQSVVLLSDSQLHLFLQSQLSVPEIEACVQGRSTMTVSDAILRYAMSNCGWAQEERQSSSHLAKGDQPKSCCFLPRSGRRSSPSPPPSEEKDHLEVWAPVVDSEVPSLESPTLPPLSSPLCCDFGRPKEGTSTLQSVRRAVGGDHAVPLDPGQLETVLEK
# Sequence of UniProt Q8N5G0 (Q8N5G0 whole entry, looked up): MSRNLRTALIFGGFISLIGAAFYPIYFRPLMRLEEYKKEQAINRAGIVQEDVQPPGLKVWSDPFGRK
# Sequence of UniProt Q7L7X3 (Q7L7X3 whole entry, looked up): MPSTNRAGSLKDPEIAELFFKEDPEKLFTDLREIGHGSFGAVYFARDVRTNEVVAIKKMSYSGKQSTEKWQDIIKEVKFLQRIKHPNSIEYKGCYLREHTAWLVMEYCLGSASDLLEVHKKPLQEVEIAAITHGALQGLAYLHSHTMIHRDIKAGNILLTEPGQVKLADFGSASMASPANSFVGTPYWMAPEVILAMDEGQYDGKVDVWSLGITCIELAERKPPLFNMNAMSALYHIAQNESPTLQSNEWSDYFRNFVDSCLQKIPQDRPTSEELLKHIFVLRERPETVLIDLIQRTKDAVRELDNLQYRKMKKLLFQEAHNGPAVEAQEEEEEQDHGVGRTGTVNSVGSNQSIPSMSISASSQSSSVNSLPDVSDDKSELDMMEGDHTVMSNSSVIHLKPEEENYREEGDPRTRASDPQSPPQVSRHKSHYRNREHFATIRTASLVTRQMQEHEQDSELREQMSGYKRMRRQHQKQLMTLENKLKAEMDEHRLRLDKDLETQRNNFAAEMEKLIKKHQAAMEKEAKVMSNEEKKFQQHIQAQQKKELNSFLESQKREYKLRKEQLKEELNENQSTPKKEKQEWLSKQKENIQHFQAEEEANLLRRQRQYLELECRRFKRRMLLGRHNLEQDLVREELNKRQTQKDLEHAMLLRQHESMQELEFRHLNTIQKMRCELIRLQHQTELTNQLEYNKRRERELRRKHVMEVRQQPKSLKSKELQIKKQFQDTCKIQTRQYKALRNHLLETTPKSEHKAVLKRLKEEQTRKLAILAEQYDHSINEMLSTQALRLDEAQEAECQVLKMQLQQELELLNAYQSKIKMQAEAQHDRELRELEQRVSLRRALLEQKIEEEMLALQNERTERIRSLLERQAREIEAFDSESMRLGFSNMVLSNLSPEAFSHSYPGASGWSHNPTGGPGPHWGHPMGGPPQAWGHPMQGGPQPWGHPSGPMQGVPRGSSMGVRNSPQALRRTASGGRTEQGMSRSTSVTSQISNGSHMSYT
# Sequence of UniProt Q969S0 (Q969S0 whole entry, looked up): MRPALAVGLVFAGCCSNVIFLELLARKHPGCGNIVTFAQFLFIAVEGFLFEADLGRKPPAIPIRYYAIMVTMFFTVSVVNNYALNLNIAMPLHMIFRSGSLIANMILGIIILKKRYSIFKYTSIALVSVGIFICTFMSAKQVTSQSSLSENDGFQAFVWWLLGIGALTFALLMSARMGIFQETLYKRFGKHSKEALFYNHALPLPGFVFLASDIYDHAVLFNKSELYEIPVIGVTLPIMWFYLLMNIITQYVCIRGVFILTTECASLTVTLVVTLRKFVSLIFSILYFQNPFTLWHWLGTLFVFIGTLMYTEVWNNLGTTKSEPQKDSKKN
# Sequence of UniProt Q9BSF4 (Q9BSF4 whole entry, looked up): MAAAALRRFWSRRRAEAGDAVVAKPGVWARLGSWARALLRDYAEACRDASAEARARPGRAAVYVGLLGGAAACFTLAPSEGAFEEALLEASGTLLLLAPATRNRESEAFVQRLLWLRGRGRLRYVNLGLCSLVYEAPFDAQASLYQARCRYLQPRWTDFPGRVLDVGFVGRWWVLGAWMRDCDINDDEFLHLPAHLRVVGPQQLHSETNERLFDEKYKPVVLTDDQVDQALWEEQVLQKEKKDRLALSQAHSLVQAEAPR
Target,log2 fold change (erlotinib),log2 fold change [1],log2 fold change [2],log2 fold change [3],log2 fold change [4],log2 fold change [5],log2 fold change [6],log2 fold change [7],log2 fold change [8],log2 fold change [9],log2 fold change (IRAK-1-4 Inhibitor I),log2 fold change (ibrutinib),log2 fold change [10],log2 fold change (ralimetinib),log2 fold change [11],log2 fold change [12],log2 fold change [13],log2 fold change (pinometostat),log2 fold change [14],log2 fold change [15]
SLC35A1 (UniProt P78382),0.014,-0.126,0.05,-0.008,0.082,-0.017,-0.043,-0.061,-0.052,0.077,-0.057,0.119,-0.027,-0.049,-0.056,0.066,0.007,-0.055,0.059,0.138
SMIM20 isoform 2 (UniProt Q8N5G0),-0.039,-0.111,0.427 (active),0.054,-0.088,0.088,0.023,-0.051,-0.016,-0.06,–,-0.01,-0.023,-0.056,-0.061,0.024,0.006,–,0.05,-0.058
SYK (UniProt P43405),0.06,0.144,-0.019,0.038,0.031,-0.095,0.131,–,-0.042,0.074,-0.192,0.056,-0.277,0.241,-0.1,0.128,0.048,0.19,–,-0.425
TIMM29 (UniProt Q9BSF4),0.028,0.042,0.049,-0.025,0.064,0.018,-0.035,-0.024,0.037,0.011,-0.202,0.024,-0.014,-0.101,0.008,0.071,-0.031,0.444 (active),-0.004,-0.052
TECR (UniProt Q9NZ01),-0.02,0.042,0.036,-0.059,0.018,0.024,0.067,-0.059,0.072,0.045,0.04,-0.059,0,-0.061,-0.107,-0.458 (active),0.009,0.024,0.012,0.036
TAX1BP1 (UniProt Q86VP1),-0.079,-0.005,0.007,0.044,0.035,0.037,-0.044,-0.006,-0.015,-0.027,-0.015,-0.007,-0.195,0.066,-0.008,-0.124,0.076,0.088,0.075,-0.006
SLC35B4 (UniProt Q969S0),-0.055,0.194,-0.033,0.105,0.085,0.024,–,-0.243,-0.015,-0.231,0.092,0.023,0.184,–,0.098,-0.02,–,-0.056,-0.055,0.059
TMBIM1 (UniProt Q969X1),0.092,-0.139,0.122,-0.017,0.198,-0.025,0.517 (active),-0.069,0.172,0.049,–,0.037,-0.126,0.264,0.16,-0.066,-0.166,–,-0.107,0.089
TGFBI (UniProt Q15582),0.003,-0.018,0.054,0.009,0.132,0.034,0.009,-0.133,-0.037,0.029,0.026,0.149,0.045,-0.099,0.244,-0.044,0.05,-0.092,0.115,-0.039
TM9SF4 (UniProt Q92544),-0.015,0.011,-0.006,0.052,-0.054,-0.002,0.008,0.038,-0.012,0.066,-0.006,0.008,-0.016,0.031,-0.006,-0.033,0.029,0.016,-0.015,0.077
SUPT16H (UniProt Q9Y5B9),0.177,0.25,0.091,-0.012,0.155,0,0.064,0.098,-0.098,-0.011,-0.155,-0.139,-0.259,-0.059,-0.174,-0.26,0.083,0.044,-0.015,-1.34 (active)
SRSF9 (UniProt Q13242),-0.084,-0.4,-0.721 (active),0.138,-0.211,0.052,-0.087,-0.229,–,–,-0.094,0.106,-0.13,0.199,0.219,0.019,0.171,0.29,-0.011,–
SNX11 (UniProt Q9Y5W9),0.034,-0.029,0.035,0.037,-0.048,-0.028,-0.035,-0.042,-0.079,0.071,0.069,0.13,-0.062,-0.001,0.085,-0.218,0.043,-0.067,0.134,-0.101
SRC isoform 2 (UniProt P12931),-0.014,-0.034,-0.006,0.153,0.088,0.022,0.036,-0.049,-0.073,-0.025,-0.018,–,-0.251,-0.136,-0.22,0.159,0.05,0.087,0.067,0.02
TAOK1 (UniProt Q7L7X3),0.006,0.045,-0.027,0.09,-0.033,0.009,-0.009,-0.007,-0.005,-0.01,0.011,-0.057,-0.827 (active),0.062,0.009,-0.031,0.018,-0.052,0.011,0.05
SLC35F6 (UniProt Q8N357),0.12,-0.078,-0.008,-0.067,-0.013,-0.047,0.417 (active),-0.024,-0.057,0.122,–,-0.002,-0.016,-0.18,0.061,-0.22,0.319,–,-0.177,0.078
SMARCA4 (UniProt P51532),0.02,0.073,0.032,0.102,0.035,-0.001,-0.096,-0.124,–,–,-0.155,-0.136,-0.056,0.255,0.027,-0.397,0.16,0.193,–,–
